For 40 compounds, outcome results are on record in PubChem BioAssay (EPA / NIEHS).

Calls of active or inactive are those of the source. How the source made its calls: active means hit-call score of the fitted dose curve at least 0.9, where 1 is the maximum; inactive means score below 0.9.

The target in the test is Transcription factor Sp1 (Homo sapiens) (UniProt P08047). The experiment in a line: ATG_Sp1_CIS: Attagene CIS-FACTORIAL HepG2 Assay for human Specificity Protein 1 (Sp1) (AID 2282961). To be noted: HepG2 Sp1 cis-reporter transcription, actives raise or lower the signal. The protocol: ATG_CIS is a cell-based, multiplexed-readout assay that uses HepG2, a human liver cell line, with measurements taken at 24 hours after chemical dosing in a 24-well plate.ATG_Sp1_CIS is one of 52 assay component(s) measured or calculated from the ATG_CIS assay. It is designed to make measurements of mRNA induction, a form of inducible reporter, as detected with fluorescence intensity signals by Reverse transcription polymerase chain reaction (RT-PCR) and Capillary electrophoresis technology.Data from the assay component ATG_Sp1_CIS was analyzed into 1 assay endpoint. This assay endpoint, ATG_Sp1_CIS, was analyzed with bidirectional fitting relative to DMSO as the negative control and baseline of activity. Using a type of inducible reporter, measures of mRNA for gain or loss-of-signal activity can be used to understand the reporter gene at the transcription factor-level as they relate to the gene SP1. Furthermore, this assay endpoint can be referred to as a primary readout, because this assay has produced multiple assay endpoints where this one serves a reporter gene function. To generalize the intended target to other relatable targets, this assay endpoint is annotated to the dna binding intended target family, where the subfamily is zinc finger.
Transcription factor Sp1 (Homo sapiens), sequence (P08047 whole entry, looked up): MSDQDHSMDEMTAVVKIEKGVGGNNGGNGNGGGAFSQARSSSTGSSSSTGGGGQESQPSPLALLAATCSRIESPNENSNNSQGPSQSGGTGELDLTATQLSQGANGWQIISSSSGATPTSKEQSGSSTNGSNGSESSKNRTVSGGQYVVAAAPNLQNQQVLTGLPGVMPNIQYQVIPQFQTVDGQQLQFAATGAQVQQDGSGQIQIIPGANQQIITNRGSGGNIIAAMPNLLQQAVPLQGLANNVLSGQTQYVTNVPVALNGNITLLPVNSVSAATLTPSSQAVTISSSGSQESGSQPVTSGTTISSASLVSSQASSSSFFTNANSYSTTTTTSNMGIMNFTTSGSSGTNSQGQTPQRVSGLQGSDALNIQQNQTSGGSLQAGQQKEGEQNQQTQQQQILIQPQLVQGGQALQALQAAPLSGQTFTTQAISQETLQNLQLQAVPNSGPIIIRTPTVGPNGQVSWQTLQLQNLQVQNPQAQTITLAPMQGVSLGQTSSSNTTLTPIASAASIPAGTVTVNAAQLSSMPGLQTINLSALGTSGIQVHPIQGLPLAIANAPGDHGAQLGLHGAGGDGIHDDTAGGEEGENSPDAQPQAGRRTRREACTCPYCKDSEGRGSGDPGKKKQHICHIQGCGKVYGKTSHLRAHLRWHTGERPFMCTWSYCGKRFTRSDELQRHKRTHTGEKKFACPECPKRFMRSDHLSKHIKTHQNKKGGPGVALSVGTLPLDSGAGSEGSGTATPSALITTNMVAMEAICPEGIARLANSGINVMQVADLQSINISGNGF
Human liver HepG2 cells are transiently transfected with multiple reporter transcription units (MRTUs) in 6-well plates using FuGene 6 reagent (Roche; 3 ml FuGene/1 mg DNA). The MRTU constructs are regulated by a cis-regulating element (promoter). […] A major difference between the CIS and TRANS system is that in CIS activities of endogenous TFs are measured, whereas the TRANS assay evaluates changes in activities of exogenous, chimeric NR-Gal4 proteins. […] At the end of 24 hour incubation, total RNA was isolated using TriZol reagent (Invitrogen). The isolated RNA is then reverse-transcribed using oligo(dT) primer and Mo-MLV reverse transcriptase (Invitrogen) with DNAse I (Ambion) treatment for 30 min. The one-tenth of the produced cDNA was amplified by PCR using Taq DNA polymerase (Invitrogen) and two reporter sequence-specific primers. The PCR products were fluorescently labeled by primer extension with 6-arboxyfluorescein (6-FAM) 5'-labeled reporter sequence-specific primer (2 min at 95 C, 20 s at 68 C and 10 min at 72 C) and these products were digested with 5U of HpaI (New England Biolabs) for 2h at 37 C. The fragments were purified using Qiaquick PCR columns (Qiagen), analyzed on an ABI 3130xL genetic analyzer (Applied Biosystems) with peak positions identified by using a set of X-rhodamine (ROX)-labeled MapMarker1000 molecular weight standards (BioVentures). The raw capillary electrophoresis data was processed using Attagraph software (Attagene).
Regarding `Cc1cc(N)n(-c2ccccc2)n1`, the outcome was inactive.
Turning to `C=C1CC/C=C(\C)CC[C@@H]2[C@@H]1CC2(C)C`, the outcome was inactive.
As to `CCCCCCCCCCCCS`, the result was inactive.
With `COc1cc(OC)c2ccc(=O)oc2c1` the entry was “inactive”; with `COC(=O)c1cccc(C(=O)OC)c1`, “inactive”.
As to `CC(=O)C1C(=O)C=C(C)OC1=O` (stereo not given), the result was inactive.
Turning to `C=C1CC[C@H]2O[C@]2(C)CC[C@@H]2[C@@H]1CC2(C)C`, the result was inactive.
Turning to `CC1(C)CC(=O)CC(C)(C)N1`, the compound was called inactive.
`CCCCCCCCOS(=O)(=O)O`: the compound was called inactive.
`CCc1cccc(O)c1`: the result was inactive.
Take `O=C(O)c1ccco1`: the call was inactive.
For `CCCC(O)C(CC)CO` (stereo not given), the result was inactive.
Take `CC1(C)[C@H](C=C(Cl)Cl)[C@H]1C(=O)OCc1cccc(Oc2ccccc2)c1`: the call was inactive.
Under `C[C@]12CC[C@@H]3c4ccc(O)cc4CC[C@H]3[C@@H]1CC[C@@H]2O` stands “inactive”; under `CC1=CC[C@@H](C(C)(C)O)CC1`, “inactive”.
As to `C=CC(C)CCCC(C)(C)O` (stereo not given), the compound was classed as inactive.
On to `Cc1cc(O)c(C)c(C)c1O`, for which the outcome was inactive.
Under `O=S1(=O)CC=CC1` stands “inactive”; under `CCCCCc1cccc(=O)o1`, “inactive”.
For `CC(=N[Si](C)(C)C)O[Si](C)(C)C`, the compound was called inactive.
For the compound `CC1=CCC(C(C)(C)O)CC1` (stereo not given), the outcome was inactive.
For the compound `Nc1ccc(O)c(N)c1`, the compound was classed as inactive.
For `CC(=O)Nc1cc(S(=O)(=O)O)cc2cc(S(=O)(=O)O)c(N=Nc3ccccc3)c(O)c12`, the compound was classed as inactive.
`CC(C)N(c1ccccc1)C(C)C`: the compound was called inactive.
Regarding `O=C1CCCCCCCCCCCC(=O)OCCO1`, the call was inactive.
For `C=C(C)C(=O)OCCC[Si](OC)(OC)OC`, the outcome was inactive.
As to `CNC(=C[N+](=O)[O-])NCCSCc1ccc(CN(C)C)o1`, the outcome was inactive.
As to `CC(C)N1C(=O)c2ccccc2C1=O`, the call was inactive.
Consider `CC(O)CNCC(C)O` (stereo not given), for which the compound was called inactive.
Take `CCCCCC#CC(=O)OC`: the outcome was inactive.
`CC/C=C\C#N`: the call was inactive.
As for `c1ccc2scnc2c1`, the compound was called inactive.
In the case of `O=S1(=O)CC(Cl)(Cl)C(Cl)(Cl)C1`, the call was inactive.
As for `O=C(O)CS`, the outcome was inactive.
As to `CC(C)(C)c1cccc(O)c1`, the outcome was inactive.
Regarding `CCCC1CCC(=O)CC1`, the outcome was inactive.
On to `CCC(=O)OC(C)(C)C1CC=C(C)CC1` (stereo not given), for which the call was inactive.
Consider `C=C/C(C)=C/C/C=C(\C)CCC=C(C)C`, for which the result was inactive.
Regarding `CCCCCCCCCCCCCCCCCC(=O)OCCCCCCCCCCCCCC(C)C`, the result was inactive.
For the compound `O=c1cc[nH]cc1`, the compound was classed as inactive.
